In PubChem BioAssay AID662 (National Center for Advancing Translational Sciences (NCATS), 2007):
Out of some 71,000 compounds screened, about 1,800 (2.5%) were called active. About 26% were inconclusive and are not listed. The call rests on the fitted dose curve; in most records, active means well fitted activation curve with a large enough effect in the signal ratio, with a control signal flat (not every such curve was filed as active); inconclusive means small, poorly fitted or top-dose-only effect, or effect the other way, or a change in a side signal; inactive means flat fitted curve, though single readings scatter; the % refers to the signal ratio. What follows is part of a selection rich in actives, with near analogues and random picks from the rest. A call without a number means that no potency is given here.

Experiment: Cell signaling CRE-BLA (Fsk stim)
Conditions: CHO CRE-bla reporter (cAMP response element driving beta-lactamase), forskolin EC10, beta-lactamase ratio; series mostly up to 38.2 µM
Description: NIH Molecular Libraries Screening Centers Network [MLSCN]
NIH Chemical Genomics Center [NCGC]
Assay Provider: Marshall W. Nirenberg, U.S. National heart lung & blood institute
Memories persist for different lengths of time, from seconds or minutes to a lifetime. There are two kinds of memory: short-term memory (STM) and long-term memory (LTM). STM lasts for minutes to hours, which maybe mediated by modifications of molecules involved in synaptic functions. LTM lasts for days or longer, and may be due to the formation of new synapses or restructuring of existing synapses. LTM, but not STM, requires gene transcription and synthesis of proteins. CREB (cyclic-AMP Responsive Element Binding Protein) is one of the candidates plays an important role for enhancement of some types of LTM. CREB, a family of transcription factors, regulates the transcription of genes containing cAMP Responsive Elements (CRE). CRE is a nucleotide sequence often found in the promoter regions of genes that are binding sites for CREB.
Using a beta-lactamase reporter-gene under control of cAMP responsive element, a cell-based assay [CellSensor(TM) CRE-bla CHO developed by Invitrogen Corp.] was used to measure forskolin-induced signaling. Library compounds were measured for their ability to modulate positively or negatively the action of EC10 NKH 477, a water soluble forskolin, on reporter gene activity. Compounds were screened in a titration series in 1536-well format. Positive and negative modulators were identified based on the AC50 values derived from the screening data.
NCGC Assay Protocol Summary
2000 cells/5uL in Opti-MEM medium containing 0.5% dialyzed FBS, 0.1 mM NEAA, 1 mM sodium pyruvate and 10 mM HEPES was dispensed into 1536-well plates and cells were cultured at 37 degrees Celsius overnight. […] And then the plates were incubated at 37 degrees Celsius for 3 hours. 1 uL of CCF4-dye mixture was added to each well. After incubated at room temperature for 2 hours the plates were measured on an EnVision plate reader at Excitation 405nm, Emission1=460nm and Emission 2=530nm. The %Activity was determined from the ratio of 460nm/530nm.
Keywords: NIH Roadmap, MLSCN, MLSMR, qHTS, NCGC, CRE, beta-lactamase reporter-gene assay.
Potency means the concentration at half of the fitted maximal effect.

| SMILES | Potency |
| --- | --- |
| C[C@@]1([C@@H](NP(=O)(c2ccccc2)c2ccccc2)c2ccccc2)C[C@H]1CCO | inactive |
| COc1ccc(S(=O)(=O)NCc2ccc(C(=O)N3CCC4(CC3)OCCO4)cc2)cc1 | inactive |
| O=C(c1cc(S(=O)(=O)N2CCOCC2)ccc1F)N1CCC2(CC1)OCCO2 | inactive |
| N[C@H](Cc1o[nH]c(=O)c1Cl)C(=O)O | inactive |
| Cc1cc(-c2ccc(N)c(C)c2)ccc1N | inactive |
| CCCCCCN=C(CC)c1c(O)n(CCCC)c(=O)[nH]c1=O | 10 µM (active) |
| CCC(=NCCCO)c1c(O)n(-c2ccc(OC)cc2)c(=O)[nH]c1=O | inactive |
| O=C(c1cc2nc(-c3ccccc3)cc(-c3ccccc3)n2n1)N1CCC2(CC1)OCCO2 | 2.51 µM (active) |
| ClC(Cl)(Cl)c1ccccc1 | inactive |
| ClC(Cl)=C(Cl)C(Cl)=C(Cl)Cl | inactive |
